From the supplement of paper PMC10646978
± gives the standard deviation.

Legend:
Settings in all cases: modulator concentration 10 µM
[1] = tested on: RAW-Dual (murine macrophage reporter line); assay: NF-kB reporter (SEAP) activity fold change vs agonist alone; higher = enhanced NF-kB activity
In short: (§1)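 Overnight stimulation with a PRR agonist followed pre-incubation for 1 hour at 37 °C with compound at 10 μM final. This was done in RAW-Dual murine macrophage reporter cells seeded at 50 000 per well in 384-well plates. NF-κB (SEAP, QUANTI-Blue absorbance at 620 nm) and IRF (Lucia luciferase, QUANTI-Luc luminescence) were read from the supernatant. Each reporter's fold change relative to the mean agonist-only control on the same plate was averaged over replicate plates.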

[2] = tested on: RAW-Dual (murine macrophage reporter line); assay: IRF reporter (Lucia luciferase) activity fold change vs agonist alone; higher = enhanced IRF activity
In short: as §1

[3] = tested on: RAW-Dual (murine macrophage reporter line); assay: viability score (confluency relative to resting cells, overnight) (fraction); higher = more viable, active = viable (0.7 or more)
In short: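 RAW-Dual macrophages in 384-well plates were exposed overnight to compound at 10 μM final. Confluency was imaged with IncuCyte, and two confluency masks were generated with IncuCyte software over all imaged wells. The viability score is confluency expressed relative to resting cells. Compounds were called viable if both masks exceeded 70% of resting cells.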

[4] = agonist: CpG ODN 1826 0.5 ug/mL

SMILES	NF-kB reporter [1, 4]	NF-kB reporter ([1]; agonist: LPS 0.1 ug/mL)	NF-kB reporter ([1]; agonist: MPLA […])	IRF reporter ([2]; agonist: 3'3'-cGAMP 10 ug/mL)	IRF reporter ([2]; agonist: LPS 0.1 ug/mL)	IRF reporter ([2]; agonist: MPLA […])	viability score [3]
O=C1C(O)=C(c2ccc([N+](=O)[O-])cc2)C(=O)c2ccccc21	0.967 ± 0.065	1.02 ± 0.1	0.905 ± 0.079	0.969 ± 0.038	1.53 ± 0.13	1.28 ± 0.23	1 (active)
CCOC(=O)c1ccccc1NC(=O)CN(c1cc(C)ccc1OC)S(C)(=O)=O	1.05 ± 0.097	1.03 ± 0.068	0.994 ± 0.047	1.01 ± 0.21	1.05 ± 0.11	1 ± 0.2	1 (active)
c1ccc(CSc2nnc(-c3cccnc3)o2)nc1	0.986 ± 0.056	1.09 ± 0.084	1 ± 0.074	0.992 ± 0.036	0.95 ± 0.13	0.858 ± 0.33	1 (active)
O=C(c1cc2ccccc2o1)N1CC(N2C(=O)CNC2=O)C1	1.17 ± 0.28	1.04 ± 0.081	1.06 ± 0.077	0.933 ± 0.038	1.12 ± 0.15	1.33 ± 0.13	0.989 (active)
CN1c2ccccc2-c2ccccc2C12C=Cc1cc([N+](=O)[O-])ccc1O2 (centres undefined)	0.385 ± 0.021	0.916 ± 0.1	0.879 ± 0.07	1.09 ± 0.07	1.27 ± 0.2	1.1 ± 0.12	0.999 (active)
O=C(CC1(Cc2ccc(I)cc2)C(=O)c2ccccc2C1=O)c1ccccc1	0.803 ± 0.073	0.876 ± 0.046	1.02 ± 0.091	0.953 ± 0.044	1.42 ± 0.12	1.59 ± 0.17	0.996 (active)
COc1cc2c(cc1OC)C(=S)NC1(CCCC1)C2	0.886 ± 0.33	0.985 ± 0.12	0.941 ± 0.1	0.962 ± 0.04	1.04 ± 0.16	1.28 ± 0.23	0.596 (inactive)
COc1ccc(CCNC2CC(=O)N(C)C2=O)cc1OC (centres undefined)	1.08 ± 0.061	1.03 ± 0.11	0.994 ± 0.046	0.944 ± 0.07	0.998 ± 0.091	0.895 ± 0.15	0.997 (active)
CCCN1CCC(NCCc2ccc(Cl)cc2)CC1	1.18 ± 0.069	0.97 ± 0.081	1.1 ± 0.036	0.761 ± 0.028	0.994 ± 0.065	0.943 ± 0.11	0.995 (active)
Cc1cc2nc3sc(=Cc4ccccc4OCc4ccc(Cl)cc4Cl)c(=O)n3c2cc1C	0.975 ± 0.088	1.07 ± 0.069	0.962 ± 0.072	0.99 ± 0.034	1.47 ± 0.18	1.14 ± 0.12	0.999 (active)
Cc1ccc2oc(-c3cccc(NC(=O)C(C)C)c3C)nc2c1	0.792 ± 0.062	0.908 ± 0.068	0.972 ± 0.094	0.848 ± 0.04	1.16 ± 0.068	1.33 ± 0.13	1.01 (active)
CCc1ccccc1N(CC(=O)Nc1ccc(Cl)cc1C)S(C)(=O)=O	0.842 ± 0.087	1.05 ± 0.068	0.893 ± 0.047	0.88 ± 0.12	1.08 ± 0.14	0.876 ± 0.18	1 (active)
CC(=O)Nc1ccc(S(=O)(=O)N2CCCc3ccccc32)cc1	1.15 ± 0.092	0.888 ± 0.081	1.09 ± 0.1	1.13 ± 0.043	1.27 ± 0.24	1.54 ± 0.32	0.984 (active)
CC(=NNC(=O)CNc1ccccc1C)c1ccc(Br)cc1	1.09 ± 0.093	1.01 ± 0.14	1.03 ± 0.098	0.998 ± 0.032	1.23 ± 0.13	1.38 ± 0.19	0.982 (active)
Cc1ccc(-c2cc(-c3ccccc3)nc(NN=Cc3ccc(O)cc3)n2)cc1	0.952 ± 0.12	1.3 ± 0.14	1.7 ± 0.17	0.228 ± 0.026	0.942 ± 0.12	0.949 ± 0.12	0.923 (active)
CCOc1ccc(Nc2oc(-c3ccc(COc4ccc(C)cc4)o3)nc2C#N)cc1	1.03 ± 0.082	0.717 ± 0.089	1.04 ± 0.099	0.998 ± 0.035	1.41 ± 0.24	1.67 ± 0.41	0.832 (active)
COc1cc(O)c(C(=O)Nc2nc(C(=O)NCCN(C(C)C)C(C)C)cs2)cc1OC.Cl.O.O.O	1.01 ± 0.098	0.966 ± 0.13	0.968 ± 0.022	0.96 ± 0.064	1 ± 0.11	1.05 ± 0.18	0.997 (active)
c1ccc(Nc2nc(Nc3ccccc3)nc(N3CCCCC3)n2)cc1	0.605 ± 0.04	1.01 ± 0.062	0.977 ± 0.064	1.05 ± 0.053	1.53 ± 0.15	1.22 ± 0.2	0.995 (active)
CC(C)C1=CC2=CCC3C(C)(C(=O)O)CCCC3(C)C2CC1 (centres undefined)	0.962 ± 0.076	0.863 ± 0.065	0.891 ± 0.085	0.93 ± 0.03	1.22 ± 0.2	1.35 ± 0.33	1.05 (active)
N#Cc1c(NC(=O)c2cccc3ccccc23)sc2c1CCCC2	1.67 ± 0.13	0.863 ± 0.073	1.14 ± 0.12	0.616 ± 0.019	1.35 ± 0.18	1.48 ± 0.23	0.879 (active)
Cc1cc(-c2ccc(NC(=O)c3ccc([N+](=O)[O-])cc3)c(C)c2)ccc1NC(=O)c1ccc([N+](=O)[O-])cc1	0.994 ± 0.067	0.988 ± 0.06	0.928 ± 0.064	0.966 ± 0.057	1.26 ± 0.08	1.15 ± 0.27	0.999 (active)
CCOc1ccccc1NC(=O)Nc1ccc2c(c1)CCC(=O)N2C	1.91 ± 0.14	1.41 ± 0.11	0.99 ± 0.057	0.404 ± 0.025	0.282 ± 0.032	0.389 ± 0.079	0.933 (active)
COc1ccc(Cl)cc1C(=O)NCCc1ccc(S(=O)(=O)NC(=O)NC2CCCCC2)cc1	0.75 ± 0.067	0.932 ± 0.056	0.987 ± 0.09	1.06 ± 0.052	1.36 ± 0.099	1.44 ± 0.15	1 (active)
Cc1cccc(OCC(=O)Nc2cccc([N+](=O)[O-])c2)c1C	0.982 ± 0.16	1.17 ± 0.14	1.03 ± 0.11	0.947 ± 0.028	1.21 ± 0.23	1.24 ± 0.21	0.974 (active)
COc1cc(C)ccc1NC(=O)Cc1csc(NC(=O)Nc2ccccc2OC)n1	1.32 ± 0.14	1.02 ± 0.074	0.887 ± 0.1	0.978 ± 0.063	0.793 ± 0.059	0.818 ± 0.26	1 (active)
CC(N)C12CC3CC(CC(C3)C1)C2 (centres undefined)	0.979 ± 0.045	0.933 ± 0.14	1.06 ± 0.058	1.02 ± 0.056	1.12 ± 0.2	1.24 ± 0.37	1.01 (active)
CCC(NC(C)C)C(O)c1ccc(O)c(O)c1 (centres undefined) [Prestw-749]	2.04 ± 0.12	1.13 ± 0.092	1.34 ± 0.13	0.988 ± 0.039	0.96 ± 0.051	1.08 ± 0.25	0.997 (active)
